The record followed here is PubChem BioAssay (EPA / NIEHS).

Test [1] can be described thus: TOX21_p53_BLA_p2_viability: Viability Assessment in the Tox21 HCT-116 p53 Agonism Beta-lactamase Assay, Phase 2 (AID 2283591).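 Further: compound exposure lasted 16 h at 37 °C; actives lower the ATP signal meaning cytotoxicity.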 A digest of the protocol: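 HCT-116 p53-bla cells (4000/well) rested 5 h at 37C, then received compounds in DMSO (217-fold dilution) for 16 h at 37C, 5% CO2. After the CCF4 read, CellTiter-Glo was added; ATP luminescence was read after 30 min at room temperature.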

Test [2] in a line: TOX21_p53_BLA_p3_viability: Viability Assessment in the Tox21 HCT-116 p53 Agonism Beta-lactamase Assay, Phase 3 (AID 2283593).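 Further: cells exposed to compound for 16 h before reading.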 A digest of the protocol: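 HCT-116 cells (4000/well) rested 5 h at 37C, then got DMSO compounds by pin tool (217-fold dilution) for 16 h at 37C, 5% CO2. After the bla read, CellTiter-Glo was added and luminescence read at 30 min, room temperature.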
Test [3] deals with Cellular tumor antigen p53 (Homo sapiens) (UniProt P04637). Kind of test: TOX21_p53_BLA_p3_ratio: Tox21 HCT-116 p53 Agonism Beta-lactamase Assay, Ratio, Phase 3 (AID 2283596). A digest of the protocol: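 HCT116 p53-bla cells (4000/well) given compound in DMSO (217-fold dilution) after 5 h, incubated 16 h at 37C. CCF4-AM substrate 2 h at room temperature; 460/530 nm emission ratio, gain fitted against DMSO.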

Test [4] can be described thus: TOX21_p53_BLA_p5_viability: Viability Assessment in the Tox21 HCT-116 p53 Agonism Beta-lactamase Assay, Phase 5 (AID 2283600). A digest of the protocol:
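Seeded cells (4000/well) settle 5 h before compound addition. Plates then incubate 16 h at 37C, receive FRET substrate for 2 h, and finally CellTiter-Glo, with luminescence measured after a 30 min room-temperature incubation.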

For test [5], the target named is Cellular tumor antigen p53 (Homo sapiens) (UniProt P04637). Kind of test: TOX21_p53_BLA_p5_ratio: Tox21 HCT-116 p53 Agonism Beta-lactamase Assay, Ratio, Phase 5 (AID 2283599). A digest of the protocol: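 HCT-116 cells carrying a p53-inducible beta-lactamase reporter were seeded at 4000 cells/well and dosed after 5 h with compound in DMSO (217-fold dilution). After 16 h at 37C, CCF4-AM substrate was added for 2 h, and the 460/530 nm emission ratio was scored as gain-of-signal versus DMSO.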

The target is the same in test [6]. Kind of test: TOX21_p53_BLA_p4_ratio: Tox21 HCT-116 p53 Agonism Beta-lactamase Assay, Ratio, Phase 4 (AID 2283601). In short, it runs like this: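 HCT116 cells carrying an inducible beta-lactamase reporter were plated at 4000 cells/well, rested 5 h, then exposed to compounds in DMSO (217-fold dilution) for 16 h at 37C. CCF4-AM substrate was loaded 2 h at room temperature; 460/530 nm emission ratio scored gain-of-signal versus DMSO.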

Test [7] is described as follows: TOX21_p53_BLA_p4_viability: Viability Assessment in the Tox21 HCT-116 p53 Agonism Beta-lactamase Assay, Phase 4 (AID 2283597).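 Further: hits lower the luminescence signal meaning cytotoxicity.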 In short, it runs like this:
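Luminescent ATP readout (CellTiter-Glo, 30 min, room temperature) in the same wells as the p53 bla ratio. HCT116 cells were treated for 16 h at 37C with DMSO-dissolved compounds.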

A short description of test [8]: CCTE_Harrill_HTTr_Viability_MCF7: CCTE's 6-hour Cell Viability Assessment for the High-Throughput Transcriptomics (HTTr) Platform, in MCF-7 cells cultured in DMEM + 10% fetal bovine serum, Harrill Lab (AID 2284010; active means hit-call score of the fitted dose curve at least 0.9, where 1 is the maximum; inactive means score below 0.9). In short, it runs like this:
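MCF-7 cells in DMEM + 10% FBS, 384-well, exposed 6 h to an eight-point dilution series. Membrane integrity scored by high-content imaging of propidium iodide exclusion; bidirectional fit versus DMSO.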

A short description of test [9]: CCTE_Harrill_HTTr_CellCount_MCF7: CCTE's Cell Proliferation Assessment for the High-Throughput Transcriptomics (HTTr) Platform, Harrill Lab (AID 2284012).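 Further: cells exposed to compound for six hours; intended direction is loss of nuclei count meaning fewer cells.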 A digest of the protocol:
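MCF7 cells exposed 6 hours to an eight-point dilution series; Hoechst-stained nuclei counted by high-content imaging. Bidirectional curve fitting against DMSO baseline.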

Test [10] in a line: CCTE_Harrill_HTTr_Apoptosis_MCF7: CCTE's 6-hour Apoptosis Assessment for the High-Throughput Transcriptomics (HTTr) Platform, in MCF-7 cells cultured in DMEM + 10% fetal bovine serum, Harrill Lab (AID 2284011; active means hit-call score of the fitted dose curve at least 0.9, where 1 is the maximum; inactive means score below 0.9). A digest of the protocol: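 Apoptosis in MCF-7 cells grown in DMEM with 10% fetal bovine serum was scored after a six hour exposure by high content imaging of caspase-3/7 activation (CellEvent Caspase 3/7 Green), with DMSO serving as negative control and baseline.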

Test [11] is described as follows: ACEA_ER_AUC_viability: ACEA Biosciences xCELLigence Real-Time Cell Analysis on Estrogen Receptor Agonism for Viability (AID 2283782).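 Further: continuous compound exposure with impedance area under curve over 80 h; hit means loss of impedance signal meaning reduced cell growth or viability.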 In short, it runs like this: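 T-47D human breast cells in phenol red-free RPMI1640 with 10% charcoal-stripped FBS were dosed with an 8-point 1:4 dilution series from 100 uM top final concentration, in duplicate. Impedance-based growth was followed for 80 h; AUC analysed versus DMSO.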

Records with an inconclusive call do not appear. Activity calls are given as the source filed them. How the source made its calls, unless noted: active means hit-call score of the fitted dose curve at least 0.9, where 1 is the maximum; inconclusive means response in the unintended direction; inactive means score below 0.9.

Sequence of Cellular tumor antigen p53 (Homo sapiens) (P04637 whole entry, looked up): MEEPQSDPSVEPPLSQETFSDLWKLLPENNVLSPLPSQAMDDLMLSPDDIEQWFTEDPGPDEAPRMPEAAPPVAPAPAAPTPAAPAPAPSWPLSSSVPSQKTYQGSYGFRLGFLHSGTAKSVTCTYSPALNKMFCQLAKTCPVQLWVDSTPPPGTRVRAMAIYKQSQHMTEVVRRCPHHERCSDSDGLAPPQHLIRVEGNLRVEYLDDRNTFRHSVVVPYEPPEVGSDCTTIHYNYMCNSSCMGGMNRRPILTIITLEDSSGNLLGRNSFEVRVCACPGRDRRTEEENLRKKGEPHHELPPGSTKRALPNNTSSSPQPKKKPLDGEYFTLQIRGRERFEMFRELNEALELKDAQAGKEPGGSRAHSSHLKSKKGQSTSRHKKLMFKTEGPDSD

`CCN(CC)C(=O)N[C@H]1C[C@@H]2c3cccc4[nH]cc(c34)C[C@H]2N(C)C1`: the compound was classed as inactive in test [1], in test [2], in [3] and in test [4].
As usually defined, the AC50 is the concentration at which the activity in the assay is half-maximal. Regarding `O=C(OCCN1CCCCC1)C(O)(c1ccccc1)c1ccccc1`, the outcome in [1], in test [3], in test [5] and in test [6] was inactive. In addition, the AC50 in test [2] was 42400 nM (active).
As to `C=C1CC[C@@]2(O)[C@H]3Cc4ccc(O)c5c4[C@@]2(CCN3CC2CC2)[C@H]1O5`, the call in test [1], in test [2], in test [3] and in [6] was inactive.
As for `C#CCOC(C(=O)OCCN(C)C)(c1ccccc1)c1ccccc1`, the compound was called inactive in test [1], in [2], in test [7], in [4] and in test [6].
As for `[Cl-].[Cl-].[Cl-].[Fe+3]`, the compound was classed as inactive in test [1], in test [2], in [7], in test [4], in [8] and in test [9].
With `C=CC[C@]1(O)CC[C@H]2[C@@H]3CCC4=CCCC[C@@H]4[C@H]3CC[C@@]21C`, the call in [1], in [2], in [7] and in test [4] was inactive.
`CCCN(CCC)C(=O)Cc1c(-c2ccc(Cl)cc2)nc2ccc(Cl)cn12`: the result in [1], in test [2], in test [7], in test [4] and in [6] was inactive.
In the case of `Cl`, the call in [1], in test [2], in [7], in test [4], in test [8] and in [10] was inactive. In test [9], the result was inactive.
In the case of `C[C@H]1O[C@H](OC2[C@@H](O)[C@@H](O)C(O)[C@H](O)[C@H]2O)[C@@H](N)C[C@@H]1N=C(N)C(=O)O` (some centres not stated), the compound was called inactive in test [1], in test [2] and in [5].
Consider `CCOC(=O)c1cn2nc(OP(=S)(OCC)OCC)cc2nc1C`, for which the call in test [1], in test [2], in test [7], in test [4] and in test [6] was inactive.
Regarding `CC(C)CCCCCOC(=O)c1ccccc1C(=O)OCCCCCC(C)C`, the result in test [1], in [2], in test [7] and in [6] was inactive.
On to `C[C@]12CC[C@H]3[C@@H](CCC4=CC(=O)CC[C@@]43C)[C@@H]1CC[C@@H]2OC(=O)CCc1ccccc1`, for which the compound was classed as inactive in test [1], in test [2], in test [7], in test [5] and in [4].
As to `N#C/C(N)=C(/N)C#N`, the compound was called inactive in [1], in [2], in test [3], in test [4] and in [6].
On to `NNC(=O)c1ccccc1`, for which the compound was classed as inactive in test [1], in test [2], in [3], in test [5] and in test [6].
Consider `CCCN(CC1CC1)c1c([N+](=O)[O-])cc(C(F)(F)F)cc1[N+](=O)[O-]`, for which the call in test [1], in test [2], in test [7], in test [5], in [8] and in [10] was inactive. Moreover, the AC50 in test [11] was 25400 nM (active).
On to `CC(=O)O[C@H]1C[C@H](O[C@H]2[C@@H](O)C[C@H](O[C@H]3[C@@H](O)C[C@H](OC4CC[C@@]5(C)C(CC[C@@H]6[C@@H]5CC[C@]5(C)[C@@H](C7=CC(=O)OC7)[C@@H](O)C[C@]65O)C4)O[C@@H]3C)O[C@@H]2C)O[C@H](C)[C@H]1O[C@@H]1O[C@H](CO)[C@@H](O)[C@H](O)[C@H]1O` (some centres not stated), for which the AC50 in test [1] is 463 nM (active); in test [2], 683 nM (active); in test [7], 582 nM (active); in test [4] it was 473 nM (active).
For `CCCOC(=O)Cc1ccc(OCC(=O)N(CC)CC)c(OC)c1`, the call in test [1], in test [2], in [7] and in [6] was inactive.
As for `CC(=O)O[C@H]1C[C@H](O[C@H]2[C@@H](O)C[C@H](O[C@H]3[C@@H](O)C[C@H](OC4CC[C@@]5(C)[C@H](CC[C@@H]6[C@@H]5CC[C@]5(C)[C@@H](C7=CC(=O)OC7)CC[C@]65O)C4)O[C@@H]3C)O[C@@H]2C)O[C@H](C)[C@H]1O[C@@H]1O[C@H](CO)[C@@H](O)[C@H](O)[C@H]1O` (some centres not stated), the AC50 in test [1] was 99.4 nM (active); in [2] it was 85.5 nM (active); in test [7], 137 nM (active); in [4], 74.9 nM (active). Further, in test [5], the outcome was inactive.
